Test results taken from the supplement of paper PMC10849652.
Targets with a hit are over-represented here; the source holds about 7,900 in all. About 0.6% of all pairs of compound and target were hits. Unmarked numbers belong to inactive results.

Key:
Test in all cases: log2 fold change, soluble protein after heating vs DMSO (PISA); higher = thermal stabilisation; K562 cells, 10 uM, 30 min; active = over 0.2 and 3.5 SD of the protein, either way, in both replicates (recomputed)
[1] = compound: CS(=O)(=O)c1ccc(-c2cnc(N)c(C(=O)Nc3ccccc3)n2)cc1
Method in brief: (§1)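 Values are thermal stability changes relative to control samples and are taken from duplicates. They are stated as log2 fold changes. Before quantification by TMTpro 16plex LC-MS/MS with equalised channel sums, K562 cells at 2×10^6 cells/mL were treated with 10 μM compound for 30 min, heated in aliquots for 3 min across 48°C-58°C, pooled, extracted in PBS with 0.5% NP-40 at 4°C, and centrifuged at 21,000xg for 90 min to give the soluble supernatant.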

crizotinib = compound: C[C@@H](Oc1cc(-c2cnn(C3CCNCC3)c2)cnc1N)c1c(Cl)ccc(F)c1Cl [crizotinib]
Method in brief: as §1

[2] = compound: C[C@@H]1COCCN1C2=NC(=NC(=C2)C3(CC3)S(=O)(=O)C)C4=C5C=CNC5=CC=C4
Method in brief: as §1

[3] = compound: C[C@H](C1=CC=C(C=C1)C(=O)NC2=C3C=CNC3=NC=C2)N
Method in brief: as §1

duvelisib = compound: C[C@H](Nc1ncnc2nc[nH]c12)c1cc2cccc(Cl)c2c(=O)n1-c1ccccc1 [duvelisib]
Method in brief: as §1

gandotinib = compound: Cc1cc(Nc2cc(CN3CCOCC3)c3nc(C)c(Cc4ccc(Cl)cc4F)n3n2)n[nH]1 [gandotinib]
Method in brief: as §1

tozasertib = compound: Cc1cc(Nc2cc(N3CCN(C)CC3)nc(Sc3ccc(NC(=O)C4CC4)cc3)n2)n[nH]1 [tozasertib]
Method in brief: as §1

[4] = compound: Cc1cc(SCc2sc(-c3ccc(C(F)(F)F)cc3)nc2C)ccc1OCC(=O)O
Method in brief: as §1

doramapimod = compound: Cc1ccc(-n2nc(C(C)(C)C)cc2NC(=O)Nc2ccc(OCCN3CCOCC3)c3ccccc23)cc1 [doramapimod]
Method in brief: as §1

ispinesib = compound: Cc1ccc(C(=O)N(CCCN)[C@@H](c2nc3cc(Cl)ccc3c(=O)n2Cc2ccccc2)C(C)C)cc1 [ispinesib]
Method in brief: as §1

bafetinib = compound: Cc1ccc(NC(=O)c2ccc(CN3CC[C@H](N(C)C)C3)c(C(F)(F)F)c2)cc1Nc1nccc(-c2cncnc2)n1 [bafetinib]
Method in brief: as §1

[5] = compound: Cc1cccc(CC(=O)N2CCc3c2ccc(-c2cn(C)c4ncnc(N)c24)c3F)n1
Method in brief: as §1

nilotinib = compound: Cc1cn(-c2cc(NC(=O)c3ccc(C)c(Nc4nccc(-c5cccnc5)n4)c3)cc(C(F)(F)F)c2)cn1 [nilotinib]
Method in brief: as §1

[6] = compound: Cc1nc(Nc2n[nH]c3c2CN(C(=O)N[C@H](CN(C)C)c2ccccc2)C3(C)C)c2sccc2n1
Method in brief: as §1

dasatinib = compound: Cc1nc(Nc2ncc(C(=O)Nc3c(C)cccc3Cl)s2)cc(N2CCN(CCO)CC2)n1 [dasatinib]
Method in brief: as §1

[7] = compound: Cc1ncc(-c2ccnc(Nc3ccc(S(C)(=O)=O)cc3)n2)n1C(C)C
Method in brief: as §1

[8] = compound: Cn1cc(-c2ccc3c(c2)CCN3C(=O)Cc2cccc(C(F)(F)F)c2)c2c(N)ncnc21
Method in brief: as §1

[9] = compound: Cn1cc(-c2ccc3nnc(C(F)(F)c4ccc5ncccc5c4)n3n2)cn1
Method in brief: as §1

tipifarnib = compound: Cn1cncc1[C@@](N)(c1ccc(Cl)cc1)c1ccc2c(c1)c(-c1cccc(Cl)c1)cc(=O)n2C [tipifarnib]
Method in brief: as §1

mubritinib = compound: FC(F)(F)c1ccc(/C=C/c2nc(COc3ccc(CCCCn4ccnn4)cc3)co2)cc1 [mubritinib]
Method in brief: as §1

UniProt Q8WV07, sequence (Q8WV07 whole entry, looked up): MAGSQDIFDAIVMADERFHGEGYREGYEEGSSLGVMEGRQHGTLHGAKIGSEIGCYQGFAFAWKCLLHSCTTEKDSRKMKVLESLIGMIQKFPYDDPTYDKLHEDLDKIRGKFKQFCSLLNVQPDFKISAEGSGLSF
UniProt O00629, sequence (O00629 whole entry, looked up): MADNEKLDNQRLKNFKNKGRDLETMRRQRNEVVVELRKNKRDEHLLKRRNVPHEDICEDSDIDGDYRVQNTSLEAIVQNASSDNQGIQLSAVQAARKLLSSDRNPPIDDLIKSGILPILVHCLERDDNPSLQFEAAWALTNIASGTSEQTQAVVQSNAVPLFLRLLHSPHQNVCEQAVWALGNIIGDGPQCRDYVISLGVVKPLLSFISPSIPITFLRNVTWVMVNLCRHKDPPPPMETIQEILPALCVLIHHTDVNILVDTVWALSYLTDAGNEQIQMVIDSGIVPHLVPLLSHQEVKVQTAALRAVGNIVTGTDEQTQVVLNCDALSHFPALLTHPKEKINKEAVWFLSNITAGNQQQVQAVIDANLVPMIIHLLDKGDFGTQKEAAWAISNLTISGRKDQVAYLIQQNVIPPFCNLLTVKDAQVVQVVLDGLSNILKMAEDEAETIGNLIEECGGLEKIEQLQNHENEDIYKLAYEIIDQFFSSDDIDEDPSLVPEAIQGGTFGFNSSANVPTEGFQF
UniProt P08514, sequence (P08514 whole entry, looked up): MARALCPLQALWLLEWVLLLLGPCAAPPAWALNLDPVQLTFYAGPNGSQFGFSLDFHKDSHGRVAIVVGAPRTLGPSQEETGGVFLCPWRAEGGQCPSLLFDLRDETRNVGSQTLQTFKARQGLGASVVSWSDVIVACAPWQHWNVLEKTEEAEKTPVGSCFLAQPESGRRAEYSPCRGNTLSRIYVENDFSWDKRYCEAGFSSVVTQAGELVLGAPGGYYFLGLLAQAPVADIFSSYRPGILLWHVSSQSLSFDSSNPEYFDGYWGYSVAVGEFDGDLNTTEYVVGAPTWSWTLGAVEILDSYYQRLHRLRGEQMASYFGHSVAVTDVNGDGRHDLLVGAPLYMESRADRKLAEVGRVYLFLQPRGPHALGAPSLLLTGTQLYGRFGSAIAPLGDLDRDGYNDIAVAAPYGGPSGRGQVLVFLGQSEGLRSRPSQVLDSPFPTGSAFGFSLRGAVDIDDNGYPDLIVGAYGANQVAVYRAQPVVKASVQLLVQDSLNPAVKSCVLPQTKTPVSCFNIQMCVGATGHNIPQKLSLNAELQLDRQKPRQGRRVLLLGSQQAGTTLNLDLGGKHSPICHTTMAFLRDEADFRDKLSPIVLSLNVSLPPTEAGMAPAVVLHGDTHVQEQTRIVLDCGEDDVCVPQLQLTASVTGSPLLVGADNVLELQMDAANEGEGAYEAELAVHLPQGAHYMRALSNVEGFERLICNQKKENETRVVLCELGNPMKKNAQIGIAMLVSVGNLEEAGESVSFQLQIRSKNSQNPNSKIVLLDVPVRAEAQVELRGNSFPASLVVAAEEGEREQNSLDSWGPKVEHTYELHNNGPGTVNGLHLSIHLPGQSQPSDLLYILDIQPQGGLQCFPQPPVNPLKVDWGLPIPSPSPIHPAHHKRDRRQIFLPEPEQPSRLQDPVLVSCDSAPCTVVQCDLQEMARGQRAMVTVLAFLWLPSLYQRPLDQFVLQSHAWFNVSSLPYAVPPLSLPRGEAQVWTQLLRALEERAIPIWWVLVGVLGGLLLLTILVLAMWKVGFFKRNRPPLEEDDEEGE
UniProt P01116, sequence (P01116 whole entry, looked up): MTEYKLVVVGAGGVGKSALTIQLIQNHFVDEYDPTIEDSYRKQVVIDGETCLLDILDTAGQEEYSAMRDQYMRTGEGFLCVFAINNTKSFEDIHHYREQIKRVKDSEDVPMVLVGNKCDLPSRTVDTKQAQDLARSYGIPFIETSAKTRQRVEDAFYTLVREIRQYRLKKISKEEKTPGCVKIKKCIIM
UniProt Q6N075, sequence (Q6N075 whole entry, looked up): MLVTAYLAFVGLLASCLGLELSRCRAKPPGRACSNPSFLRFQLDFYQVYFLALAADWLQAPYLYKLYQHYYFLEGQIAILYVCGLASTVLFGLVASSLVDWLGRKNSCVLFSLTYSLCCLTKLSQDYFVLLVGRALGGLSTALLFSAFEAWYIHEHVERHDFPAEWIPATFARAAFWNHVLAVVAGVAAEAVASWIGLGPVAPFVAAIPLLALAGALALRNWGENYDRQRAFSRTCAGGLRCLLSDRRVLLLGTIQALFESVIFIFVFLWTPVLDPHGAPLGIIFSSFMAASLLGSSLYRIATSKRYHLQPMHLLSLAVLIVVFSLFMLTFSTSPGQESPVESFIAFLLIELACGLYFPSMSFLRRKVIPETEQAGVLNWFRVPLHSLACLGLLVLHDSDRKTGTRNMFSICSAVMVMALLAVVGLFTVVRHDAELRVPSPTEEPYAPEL
UniProt P27448, sequence (P27448 whole entry, looked up): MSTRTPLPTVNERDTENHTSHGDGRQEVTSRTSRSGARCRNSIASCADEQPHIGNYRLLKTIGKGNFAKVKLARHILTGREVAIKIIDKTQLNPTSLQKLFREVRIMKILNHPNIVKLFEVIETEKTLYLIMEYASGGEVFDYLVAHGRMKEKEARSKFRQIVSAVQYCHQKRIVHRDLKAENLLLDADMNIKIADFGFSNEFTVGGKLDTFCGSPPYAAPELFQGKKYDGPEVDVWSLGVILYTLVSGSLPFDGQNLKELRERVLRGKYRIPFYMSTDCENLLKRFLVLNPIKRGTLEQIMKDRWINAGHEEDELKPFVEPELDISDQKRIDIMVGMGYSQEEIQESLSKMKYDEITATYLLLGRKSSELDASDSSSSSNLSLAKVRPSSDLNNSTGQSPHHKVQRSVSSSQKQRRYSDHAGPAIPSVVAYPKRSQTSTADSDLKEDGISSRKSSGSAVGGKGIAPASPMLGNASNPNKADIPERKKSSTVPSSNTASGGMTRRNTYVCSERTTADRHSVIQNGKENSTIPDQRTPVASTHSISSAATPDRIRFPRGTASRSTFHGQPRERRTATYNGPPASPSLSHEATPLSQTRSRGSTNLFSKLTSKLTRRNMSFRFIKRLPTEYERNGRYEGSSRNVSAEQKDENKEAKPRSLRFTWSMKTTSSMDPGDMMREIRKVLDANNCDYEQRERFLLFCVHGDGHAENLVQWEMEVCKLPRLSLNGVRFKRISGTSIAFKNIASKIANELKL
UniProt Q13418, sequence (Q13418 whole entry, looked up): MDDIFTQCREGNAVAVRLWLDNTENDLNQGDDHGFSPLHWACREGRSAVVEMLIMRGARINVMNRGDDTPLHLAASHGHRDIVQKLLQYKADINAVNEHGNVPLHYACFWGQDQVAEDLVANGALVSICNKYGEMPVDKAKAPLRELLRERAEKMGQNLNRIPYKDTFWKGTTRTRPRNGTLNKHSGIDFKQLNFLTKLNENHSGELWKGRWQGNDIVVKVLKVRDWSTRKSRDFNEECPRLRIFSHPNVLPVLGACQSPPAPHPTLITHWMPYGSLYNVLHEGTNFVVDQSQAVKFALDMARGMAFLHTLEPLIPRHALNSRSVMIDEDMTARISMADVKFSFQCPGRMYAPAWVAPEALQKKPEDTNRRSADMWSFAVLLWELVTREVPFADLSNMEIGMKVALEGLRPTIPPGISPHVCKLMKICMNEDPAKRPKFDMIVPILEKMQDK
UniProt Q14680, sequence (Q14680 whole entry, looked up): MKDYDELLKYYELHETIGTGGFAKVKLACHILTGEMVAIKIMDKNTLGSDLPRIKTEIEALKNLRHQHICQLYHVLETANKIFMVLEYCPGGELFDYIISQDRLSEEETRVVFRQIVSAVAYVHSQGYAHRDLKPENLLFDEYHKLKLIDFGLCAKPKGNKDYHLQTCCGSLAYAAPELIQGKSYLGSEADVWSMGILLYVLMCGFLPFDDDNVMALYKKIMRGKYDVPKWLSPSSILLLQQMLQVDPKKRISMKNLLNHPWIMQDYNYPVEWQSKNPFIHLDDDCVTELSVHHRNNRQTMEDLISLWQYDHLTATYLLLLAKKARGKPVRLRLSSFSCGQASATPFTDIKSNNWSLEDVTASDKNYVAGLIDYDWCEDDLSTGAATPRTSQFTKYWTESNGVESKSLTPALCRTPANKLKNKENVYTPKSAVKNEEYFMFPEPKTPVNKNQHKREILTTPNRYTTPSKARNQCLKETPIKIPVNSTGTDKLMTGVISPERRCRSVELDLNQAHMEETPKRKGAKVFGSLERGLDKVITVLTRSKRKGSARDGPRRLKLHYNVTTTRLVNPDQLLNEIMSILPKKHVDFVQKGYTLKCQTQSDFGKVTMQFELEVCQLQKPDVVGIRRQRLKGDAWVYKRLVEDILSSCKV
UniProt Q7L2J0, sequence (Q7L2J0 whole entry, looked up): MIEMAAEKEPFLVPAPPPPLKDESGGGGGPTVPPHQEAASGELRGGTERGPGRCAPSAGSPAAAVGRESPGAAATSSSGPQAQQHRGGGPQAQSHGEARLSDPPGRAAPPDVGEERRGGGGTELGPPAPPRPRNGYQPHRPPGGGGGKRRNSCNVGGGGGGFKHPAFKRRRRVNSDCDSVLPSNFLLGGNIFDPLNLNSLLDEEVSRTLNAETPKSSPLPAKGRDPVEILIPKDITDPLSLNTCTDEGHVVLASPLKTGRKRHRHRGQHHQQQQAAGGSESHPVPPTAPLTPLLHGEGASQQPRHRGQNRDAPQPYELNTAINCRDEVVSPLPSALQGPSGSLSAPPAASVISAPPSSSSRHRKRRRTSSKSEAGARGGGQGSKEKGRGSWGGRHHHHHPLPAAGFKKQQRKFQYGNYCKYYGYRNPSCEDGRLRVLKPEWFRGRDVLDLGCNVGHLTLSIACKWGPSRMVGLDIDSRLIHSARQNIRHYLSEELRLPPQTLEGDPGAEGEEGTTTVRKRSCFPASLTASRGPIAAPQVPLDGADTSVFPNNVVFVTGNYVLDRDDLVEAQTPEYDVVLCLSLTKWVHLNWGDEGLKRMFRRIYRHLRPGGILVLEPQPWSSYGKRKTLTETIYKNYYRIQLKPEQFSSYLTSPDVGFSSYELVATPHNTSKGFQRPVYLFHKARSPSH

Target | log2 fold change [1] | log2 fold change (crizotinib) | log2 fold change [2] | log2 fold change [3] | log2 fold change (duvelisib) | log2 fold change (gandotinib) | log2 fold change (tozasertib) | log2 fold change [4] | log2 fold change (doramapimod) | log2 fold change (ispinesib) | log2 fold change (bafetinib) | log2 fold change [5] | log2 fold change (nilotinib) | log2 fold change [6] | log2 fold change (dasatinib) | log2 fold change [7] | log2 fold change [8] | log2 fold change [9] | log2 fold change (tipifarnib) | log2 fold change (mubritinib)
MARK3 (UniProt P27448) | -0.042 | -0.394 (active) | -0.039 | 0.063 | -0.013 | -0.194 | -0.187 | 0.089 | 0.073 | -0.173 | 0.033 | 0.108 | -0.125 | -0.718 (active) | -0.104 | -0.11 | -0.062 | -0.046 | -0.013 | -0.075
LBR (UniProt Q14739) | 0.025 | 0.152 | 0.016 | -0.031 | -0.014 | -0.359 (active) | -0.026 | 0.017 | -0.02 | -0.08 | 0.113 | 0.101 | -0.201 | -0.007 | -0.017 | -0.018 | 0.041 | 0.012 | -0.141 | 0.026
LTO1 (UniProt Q8WV07) | 0.011 | 0.048 | -0.083 | -0.063 | 0.078 | -0.026 | -0.007 | -0.042 | 0.032 | 0.051 | -0.013 | -0.004 | -0.036 | -0.072 | 0 | 0.039 | -0.025 | -0.02 | -0.063 | 0.038
ILK (UniProt Q13418) | 0.054 | 0.038 | -0.001 | 0.046 | 0.081 | -0.039 | -0.105 | -0.046 | -0.023 | -0.153 | -0.038 | -0.012 | 0.122 | -0.024 | -0.07 | -0.002 | 0.027 | 0.005 | -0.023 | 0.048
LTV1 (UniProt Q96GA3) | 0.006 | -0.143 | -0.189 | 0.294 | -0.087 | 0.199 | 0.035 | 0.009 | 0.128 | -0.271 | 0.137 | -0.039 | -0.047 | 0.137 | 0.025 | 0.009 | -0.112 | -0.09 | 0.064 | 0.042
ITGA2B (UniProt P08514) | -0.076 | -0.068 | -0.077 | 0.045 | -0.11 | 0.283 | 0.15 | 0 | 0.031 | -0.088 |  | 0.256 | -0.04 | -0.013 | 0.012 | -0.151 | -0.122 | -0.051 | 0.073 | 
MFSD5 isoform 2 (UniProt Q6N075) | 0.069 | -0.039 | -0.04 | -0.046 | 0.112 | -0.045 | 0.144 | -0.004 | 0.004 | 0.051 | -0.126 | 0.009 | 0.054 | 0.055 | -0.029 | -0.057 | -0.048 | 0.009 | 0.141 | 0.128
IWS1 (UniProt Q96ST2) | 0.077 | 0.146 | 0.132 | 0.119 | 0.028 | 0.108 | 0.058 | 0.062 | -0.134 | 0.061 | 0.018 | -0.022 | -0.024 | 0.092 | -0.054 | 0.311 (active) | -0.013 | 0.022 | -0.021 | 0.035
MEAK7 (UniProt Q6P9B6) | -0.005 | -0.259 (active) | 0.049 | 0.005 | 0.121 | -0.224 | 0.018 | 0.024 | 0.031 | -0.139 | -0.094 | 0.042 | 0.024 | -0.036 | -0.078 | 0.025 | 0.02 | -0.03 | -0.022 | 0.052
KIF3B (UniProt O15066) | -0.004 | -0.018 | 0.054 | 0.03 | 0.05 | -0.199 | -0.051 | -0.023 | 0.076 | 0.04 | 0.007 | 0.122 |  |  | -0.06 |  | 0.002 | -0.048 | -0.07 | 0.115
MELK (UniProt Q14680) | 0.109 | -0.128 | -0.099 | 0.054 | -0.063 | -0.046 | -0.087 | -0.047 | -0.011 |  | -0.06 | 0.086 | 0.033 | -1.04 (active) | -0.149 | 0.14 | -0.092 |  | 0.097 | 
IKZF1 (UniProt Q13422) | -0.065 | -0.048 | 0.008 | -0.069 | 0.111 | -0.038 | -0.078 | 0.039 | -0.016 | -0.186 | -0.062 | -0.004 | 0.237 | -0.347 | -0.121 | -0.112 | 0.072 | 0.119 | -0.026 | -0.07
LENG8 (UniProt Q96PV6) | 0.022 | -0.342 | 0.112 | 0.107 | -0.005 | -0.094 | -0.016 | 0.055 | 0.039 | 0.241 | -0.088 | 0.112 | 0.006 | -0.036 | -0.388 | -0.146 | -0.039 | -0.031 |  | 0.032
KRAS isoform 2 (UniProt P01116) | 0.03 | 0.024 | -0.016 | 0.019 | -0.084 | -0.05 | -0.079 | -0.018 | -0.019 | -0.09 | 0.008 | -0.115 | -0.123 | 0.074 | -0.018 | -0.041 | 0.064 | -0.08 | 0.087 | 0.041
MEPCE (UniProt Q7L2J0) | -0.006 | 0.111 | 0.03 | -0.005 | -0.005 | -0.051 | 0.094 | 0.04 | -0.22 | -0.065 | -0.12 | 0.065 | 0 | -0.337 (active) | -0.116 | -0.123 | 0.023 | 0.061 | 0.029 | -0.018
KPNA4 (UniProt O00629) | 0.004 | -0.003 | 0.024 | -0.073 | 0.03 | -0.032 | -0.014 | 0.014 | -0.046 | 0.037 | -0.111 | 0.021 | 0.04 | -0.155 | -0.017 | -0.033 | 0.021 | 0.032 | -0.004 | 0.093
